Assay results as given in PubChem BioAssay AID1721 (National Center for Advancing Translational Sciences (NCATS), 2009).
Hit rate of the full screen: of about 290,000 compounds, about 1,100 (0.38%) were called active. Calls follow the shape of the dose curve; as a rule, active = well fitted inhibition curve with a large enough effect; inconclusive = small, poorly fitted or top-dose-only effect, or another doubt; inactive = no such curve, though single readings can be large or run the other way. For the sample, actives were picked, then their nearest neighbours and some compounds at random.

Each compound was assayed against Pyruvate kinase (Leishmania mexicana) (UniProt Q27686) (assay: qHTS Assay for Inhibitors of Leishmania Mexicana Pyruvate Kinase (LmPK)). Details: purified LmPK, Kinase-Glo ATP luminescence, 1 h; series mostly up to 57.5 µM; activity change, negative = inhibition: at the top concentration.
Source text: NIH Chemical Genomics Center [NCGC] Malcolm Walkinshaw, Hugh Morgan, Linda Gilmore University of Edinburgh, UK MLPCN Grant: 1 R03 MH085697-01 NCGC Assay Overview: Pyruvate kinase (L. Mexicana) (LmPK) enzyme was supplied as a highly purified (>95% pure) sulphate-free preparation from University of Edinburgh, UK and assayed for its ability to generate ATP from ADP using phosphoenolpyruvate (PEP) as a substrate. ATP generation was detected in a coupled reaction by luciferase-mediated luminescence, an ATP-dependent process. […] The enzyme was assayed at an intermediate level of activity to screen for both inhibitors and activators.
NCGC Assay Protocol Summary: Three uL of enzyme mix (kept on ice) in assay buffer (50 mM Imidazole pH7.2, 50 mM KCl, 7 mM MgCl2, 0.01% Tween 20, 0.05% BSA) containing PEP (0.5 mM final concentration) and LmPK (0.1 nM final concentration) was dispensed into white solid bottom 1,536 well microtiter plates. 23 nL of compound were delivered by a pin tool and 1 uL of ADP mix in assay buffer (r.t; 0.1 mM final ADP concentration) was added. Plates were incubated at room temperature for 1 hour. Two uL of detection mix (Kinase-Glo, Promega; at 4 degree Celsius protected from light) was added and luminescence read by a ViewLux (Perkin Elmer) at 1 second exposure/plate. Data were normalized to the uninhibited and AC100 inhibition (no enzyme). To monitor activation, the first column contained a five-fold concentration of LmPK (0.5 nM).
% is scaled to controls: 0 for no effect and ±100 for the full control effect; potency is read from the fitted curve at half-maximal effect.

Sequence of Pyruvate kinase (Leishmania mexicana) (Q27686 whole entry, looked up): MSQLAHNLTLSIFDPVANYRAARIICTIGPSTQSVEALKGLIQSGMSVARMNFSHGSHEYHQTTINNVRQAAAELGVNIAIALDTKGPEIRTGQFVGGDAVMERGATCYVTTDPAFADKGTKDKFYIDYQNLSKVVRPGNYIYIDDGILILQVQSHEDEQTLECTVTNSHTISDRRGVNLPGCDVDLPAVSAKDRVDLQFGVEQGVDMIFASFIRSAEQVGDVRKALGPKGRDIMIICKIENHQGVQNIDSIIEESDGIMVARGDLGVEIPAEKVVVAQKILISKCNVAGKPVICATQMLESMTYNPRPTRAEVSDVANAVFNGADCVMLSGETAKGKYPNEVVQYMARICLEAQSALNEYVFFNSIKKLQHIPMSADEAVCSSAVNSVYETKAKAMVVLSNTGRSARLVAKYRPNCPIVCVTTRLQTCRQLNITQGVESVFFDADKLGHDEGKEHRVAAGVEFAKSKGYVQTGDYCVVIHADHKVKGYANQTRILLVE

Compound | activity change, negative = inhibition | Potency
C=CCn1c(C)cc(C2=NNC(=NCC)SC2)c1C | – | 14.1 µM (active)
COc1ccc(NC(=O)C(CC(C)C)NC(=O)C2CCC(C)CC2)cc1 (stereo unspecified) | -0.13% (inactive) | –
COc1ccc2oc(-c3cccc(NC(=O)CSc4ccc(Cl)cc4)c3)nc2c1 | 1.44% (inactive) | –
CC1CC(C)CN(c2ccc(S(=O)(=O)N3CCOCC3)cc2)C1 (stereo unspecified) | -0.351% (inactive) | –
Clc1ccc(-c2ncc3ccccn23)c(Cl)c1 | 13.2% (inactive) | –
CC1(C)Cc2c(sc(NC(=O)C(=O)N3CCOCC3)c2C#N)CO1 | -5.69% (inactive) | –
Nc1ncc(-c2cc3ccccc3oc2=O)s1 | – | 11.2 µM (active)
Cc1ccc(O)c(/C=N/NC(=O)COc2ccc3c(C)cc(=O)oc3c2)c1 | 3.6% (inactive) | –
Cc1ccc(/C=N/NC(=O)c2cc3ccccc3cc2O)o1 | -2.32% (inactive) | –
OC(c1nc2ccccc2[nH]1)C(O)C(O)C(O)c1nc2ccccc2[nH]1 (stereo unspecified) | -3.27% (inactive) | –
CCOC(=O)C(C)n1cnc2c(nnn2-c2ccc(F)cc2)c1=O (stereo unspecified) | -2.05% (inactive) | –
Cc1cccc(N=C2NN=C(c3c[nH]c4ccccc34)CS2)c1 | 0.353% (inactive) | –
Cc1ccc(N(C(=O)C(F)(F)F)C(C(=O)NC2CCCCC2)c2ccncc2)cc1C (stereo unspecified) | -2.72% (inactive) | –
C(=N\N1CCN(c2ccccn2)CC1)/C1=C(N2CCOCC2)C(=C/c2ccccc2)/CC1 | 0.842% (inactive) | –
Cc1cnc(NC(=O)c2ccc(Cl)nc2)s1 | -1.78% (inactive) | –
Cc1cc(CN(C)C(=O)c2cc(COc3ccc(C)c(C)c3)on2)n[nH]1 | -9.74% (inactive) | –
O=C(CCS(=O)(=O)c1ccccc1)NC1CCCC1 | -7.62% (inactive) | –
COC(=O)C(C(=O)OC)C1c2ccccc2C=C(C2CC2)N1C(=O)OC (stereo unspecified) | -6.03% [at 11.5 µM] (inactive) | –
O=c1oc2ccccc2cc1-c1csc(Nc2ccc(O)cc2)n1 | -1.09% (inactive) | –
COc1ccc(C2=Nc3cc(C)ccc3OC2)cc1 | – | 11.2 µM (active)
CCOc1cccc(/C=C/c2ccc3ccccc3n2)c1OC(C)=O | -23% (inactive) | –
COc1ccc(-c2nc3cc([N+](=O)[O-])ccc3o2)cc1OC | 3.94% (inactive) | –
CCOC(=O)C1CCN(C(=O)C2CCCN(S(=O)(=O)c3ccc(OC)c(Cl)c3)C2)CC1 (stereo unspecified) | -1.27% (inactive) | –

Compound | activity change, negative = inhibition | Potency
COc1ccc(NC(=O)c2cc(-c3ccc(C)cc3)on2)cc1 | 0.318% (inactive) | –
Clc1ccc(-c2cc(-c3ccccn3)on2)c(Cl)c1 | – | 15.8 µM (active)
O=C(C1CCCN(S(=O)(=O)c2ccccc2)C1)N1CCN(c2ccc(F)cc2)CC1 (stereo unspecified) | -5.11% (inactive) | –
Cn1cccc1-c1nc2ccccc2n1C | 0.62% (inactive) | –
C[C@@H](NC(=O)OC(C)(C)C)c1nnc(S(=O)(=O)Cc2ccccc2)o1 | 1.2% (inactive) | –
Cc1nc(NC(=O)c2ccc3c(c2)OCCO3)ccc1Br | -11.3% (inactive) | –
COc1ccc2cc(S(=O)(=O)Nc3ccccn3)ccc2c1 | 4.52% (inactive) | –
Cc1ccnc(NC(=O)c2ccoc2C)c1 | – | 11.2 µM (active)
COc1cnc(-c2ccccn2)nc1Oc1ccc(C(C)(C)C)cc1 | 1.88% (inactive) | –
COc1ccccc1-n1c(-c2cc(-c3ccco3)[nH]n2)n[nH]c1=S | – | 3.55 µM (active)
COc1cccc(/C=C2\C=C(c3ccc(C)cc3)OC2=O)c1OC(C)=O | -2.55% (inactive) | –
COc1cc(OC)cc(C(=O)OCC(=O)Nc2ccc(F)cc2F)c1 | 3.32% (inactive) | –
COc1nc(-c2ccc(Cl)cc2)ccc1-c1noc(-c2cccs2)n1 | 2.05% (inactive) | –
CC(=O)NC1=NN(C(C)=O)C(C)(c2ccc(Cl)s2)S1 (stereo unspecified) | -1.14% (inactive) | –
Cc1cccc(NC(=O)C2CCCN(C(=O)Nc3ccc(F)cc3)C2)c1C (stereo unspecified) | 1.61% (inactive) | –
Cc1ccc(OCc2n[nH]c(=S)n2-c2ccc(C)cc2)cc1 | 2.55% (inactive) | –
O=S(=O)(c1ccc(F)cc1)N1CCN=C1SCc1cccc(F)c1 | -5% (inactive) | –
CC(C)OC(=O)c1ccc(COc2ccc3ccc(=O)oc3c2)o1 | 0.39% (inactive) | –
O=C(O)CCCCc1nc2ccccc2s1 | -1.65% (inactive) | –
O=C1CSC(=S)N1/N=C/c1ccc(O)c([N+](=O)[O-])c1 | – | 25.1 µM (active)
Oc1ccc(N=Nc2nccs2)c(O)c1 | – | 25.1 µM (active)
O=C(O)c1ccc(-n2nc(-c3ccccc3)c3ccccc3c2=O)cc1 | 4.17% (inactive) | –
COc1ccc(OCCC(=O)c2ccc(OC)cc2)cc1 | 1.36% (inactive) | –

Compound | activity change, negative = inhibition | Potency
COc1cc(C(C)=O)ccc1OC(=O)CN1C(=O)c2ccccc2C1=O | 3.8% (inactive) | –
CCCn1c(C2CCCN2c2nc(-c3ccc(OC)cc3)cs2)nc2ccccc21 (stereo unspecified) | -0.585% (inactive) | –
CC(=O)C1=C(O)C(=O)N(c2ccc(Br)cc2)C1c1ccc([N+](=O)[O-])cc1 (stereo unspecified) | 4.85% (inactive) | –
COc1cc(SC)ccc1C(=O)Nc1cc(C)ccn1 | -8.85% (inactive) | –
CC(=O)Oc1cccc(C(=O)Nc2ccccc2NC(=O)c2cccc(OC(C)=O)c2)c1 | -0.0951% (inactive) | –
CCn1c(SCC(=O)NC2CCCC2)nnc1-c1ccoc1C | -1.22% (inactive) | –
O=C(Nc1cccc(S(=O)(=O)Nc2ccc(Cl)cc2)c1)c1ccc2c(c1)OCCO2 | 2.39% (inactive) | –
S=c1[nH]nc(-c2cc(-c3ccsc3)n[nH]2)n1-c1ccccc1 | – | 10 µM (active)
CCOc1ccc(C2NC(=S)NC3=C2CCc2ccccc23)cc1 (stereo unspecified) | -18.4% (inactive) | –
COc1ccc(OC)c(-n2c(=S)[nH]c3cc(C(=O)N4CCCCC4)ccc3c2=O)c1 | -8.77% (inactive) | –
S=c1[nH]nc(-c2cc(-c3ccccc3)n[nH]2)n1/N=C/c1c2ccccc2cc2ccccc12 | 0.0251% (inactive) | –
COc1cccc(NC(=O)[C@H](Cc2c[nH]c3ccccc23)NC(=O)[C@@H]2Cc3ccccc3CN2)c1 | 6.25% (inactive) | –
CCn1c(CNS(=O)(=O)c2ccc(Cl)cc2)n[nH]c1=S | 4.89% (inactive) | –
CCn1cc(C(=O)N[C@@H](C)C(=O)NCCO)c(=O)c2cc3c(cc21)OCO3 | -2.59% (inactive) | –
N=c1oc2ccccc2cc1C(=O)N/N=C/c1ccccc1 | – | 8.91 µM (active)
Cc1ccccc1Cn1c(=O)[nH]c2ccccc21 | 1.18% (inactive) | –
COc1ccccc1C(=O)NC(=S)Nc1ccccc1N1CCCCC1 | -1.2% (inactive) | –
Cc1cnc(NC(=O)CSc2c(Cl)cccc2Cl)s1 | 0.4% (inactive) | –
S=c1[nH]ccn1-c1ccc(Cl)cc1 | – | 25.1 µM (active)
O=C(Nc1nnc(C2CC2)s1)c1cc(Cl)sc1Cl | -4.39% (inactive) | –
Cc1ccc(-c2nc3ccccc3[nH]2)cc1NC(=O)c1sc2ccccc2c1Cl | 2.87% (inactive) | –
COC(=O)c1ccc(C23CC4(C2)[C@H](CN(Cc2cccnc2)[C@@H]4c2ccccc2)C3c2ccc(Cl)nc2)cc1 (stereo partly specified) | 4.28% (inactive) | –
CC1CCC(NC(=O)CN(C)S(=O)(=O)c2ccc3c(c2)c(=O)n(C)c(=O)n3C)CC1 (stereo unspecified) | -2.21% (inactive) | –

Compound | activity change, negative = inhibition | Potency
COc1cc(SC)ccc1C(=O)NCCOc1ccccc1Cl | 0.758% (inactive) | –
COc1ccc(-c2nc(-c3ccccc3)no2)c(OC)c1 | – | 14.1 µM (active)
COc1ccccc1-n1cn[nH]c1=S | -11.1% (inactive) | –
Cc1cc(-c2n[nH]c(=S)n2/N=C/c2ccco2)n[nH]1 | 6.46% (inactive) | –
CCCS(=O)(=O)N1CCN=C1SCc1cccc(F)c1 | -2.88% (inactive) | –
O=C(Nc1ncc([N+](=O)[O-])s1)C1COc2ccccc2O1 (stereo unspecified) | -20.8% (inactive) | –
COc1ccccc1CC(=O)Nc1ccc(F)cc1F | -4.93% (inactive) | –
Cc1ccc(S(=O)(=O)N/N=C(\c2ccccc2)C2CC2)cc1 | -1.1% (inactive) | –
O=C(C[n+]1ccccc1)N/N=C/c1ccc(O)cc1 | -8.31% (inactive) | –
Cc1cccc(NC(=O)c2cc(S(=O)(=O)N3CCC4(CC3)OCCO4)ccc2F)c1 | -12.3% (inactive) | –
CCn1c(-c2ccncc2)n[nH]c1=S | 3.37% (inactive) | –
CCOC(=O)c1cc(S(=O)(=O)NCCc2ccc(OC)c(OC)c2)cn1C | 10.7% (inactive) | –
CC1CCC2CCCCC2N1C(=O)c1cc([N+](=O)[O-])cc([N+](=O)[O-])c1 (stereo unspecified) | -2.35% (inactive) | –
COc1ccc(S(=O)(=O)NCCCCOc2ccc(Cl)cc2)cc1 | -1.76% (inactive) | –
CC(=O)c1c(-c2ccccc2)c2ccccc2[nH]c1=O | -2.03% (inactive) | –
O=C(CCc1ccccc1)Nc1ncc([N+](=O)[O-])s1 | 0.572% (inactive) | –
O=C(NC(=S)NC1CCS(=O)(=O)C1)c1cccc([N+](=O)[O-])c1 (stereo unspecified) | -7.45% (inactive) | –
O=C(Cc1cccs1)Nc1nnc(C2CC2)s1 | 1.96% (inactive) | –
NNC(=O)CNC(c1ccccc1)c1cc(Cl)ccc1NC(=O)c1ccccc1 (stereo unspecified) | -0.937% (inactive) | –
COc1ccc(CCN2CC(C(=O)NCCN3CCNC3=O)CCC2=O)cc1 (stereo unspecified) | -1.55% (inactive) | –
Cc1cc(S(=O)(=O)N2CCOCC2)ccc1OCC(=O)Nc1cccc(C(F)(F)F)c1 | 5.38% (inactive) | –
Cc1nc2ccc(C(=O)N/N=C/c3ccc(O)cc3)cc2[nH]1 | 0.498% (inactive) | –
COc1ccc(C(=O)C[n+]2ccc(C)cc2)cc1 | -0.711% (inactive) | –

Compound | activity change, negative = inhibition | Potency
O=C(Nc1cccc(-c2nc3ccccc3[nH]2)c1)c1ccc(C(=O)Nc2cccc(-c3nc4ccccc4[nH]3)c2)cc1 | -0.55% (inactive) | –
CC(C(=O)Nc1ccc(O)c(C(=O)O)c1)N1C(=O)/C(=C/c2cccs2)SC1=S (stereo unspecified) | 20.1% (inactive) | –
COc1ccc(S(=O)(=O)NCCOc2ccccc2)cc1F | 6.43% (inactive) | –
COc1ccc(-c2cn3ccc(C)cc3n2)cc1 | – | 8.91 µM (active)
COc1cccc(-c2nc3cc(C)ccc3o2)c1 | – | 14.1 µM (active)
COc1ccc(OCC(=O)Nc2ccc(NC(=O)c3ccco3)c(C)c2)cc1 | 3.97% (inactive) | –
COc1cccc(/C=C/c2ccc3ccccc3n2)c1OC(C)=O | – | 25.1 µM (active)
COC(=O)c1c(NC(=O)COC(=O)[C@@H](NS(=O)(=O)c2ccccc2)C(C)C)sc2c1CCC2 | 2.43% (inactive) | –
N/C(=N\OC(=O)Cc1ccc([N+](=O)[O-])cc1)c1ccccn1 | -2.74% (inactive) | –
Cc1ccc(-n2c(-c3ccc(Cl)cc3)n[nH]c2=S)cc1 | – | 14.1 µM (active)
O=C(NCc1cccnc1)c1cccc(-c2cc3ccccc3oc2=O)c1 | 4.26% (inactive) | –
Cn1c(-c2ccco2)nc2cc3ccccc3cc21 | – | 12.6 µM (active)
CCN(CC)S(=O)(=O)c1ccc(-c2cn3ccc(C)cc3n2)cc1 | 6.04% (inactive) | –
COc1ccccc1OCc1nc2ccccc2s1 | – | 15.8 µM (active)
COc1ccc(C(=O)Nc2ccc(F)cc2F)cc1 | – | 14.1 µM (active)
CCCNC(=O)CCc1c(C)nc2c(c(C)nn2-c2ccc(C)cc2)c1C | -2.85% (inactive) | –
O=C(CN(CC1CCCO1)C(=O)CNS(=O)(=O)c1ccc(Cl)cc1)NCc1ccccc1 (stereo unspecified) | -1.92% (inactive) | –
COc1ccc(-c2n[nH]c(C)c2-c2ccc(OC)c(OC)c2)c(O)c1 | 2.24% (inactive) | –
O=C(Nc1ccccc1)c1ccc2c(c1)OCO2 | – | 15.8 µM (active)
